In PubChem BioAssay AID485317 (Broad Institute, 2010):
In all, about 290,000 compounds went through this assay and about 11,000 (3.8%) were called active.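 Rule for the calls: active = mean replicate inhibition above about 79%, with every replicate also reaching it (limit read from the data); inconclusive = only one of the two criteria met; inactive = mean below limit and not every replicate reaching it.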 What follows is part of a selection rich in actives, with near analogues and random picks from the rest.

The molecules below were run against FAD-linked sulfhydryl oxidase ALR (Homo sapiens) (UniProt P55789) (assay: ALR-catalysed DTT oxidation blockers – biochemical, H2O2 detection, HRP-luminol luminescence, single point, primary screen (AID 485317)). Conditions: purified ALR, active compounds read high, concentration not given here.
FAD-linked sulfhydryl oxidase ALR (Homo sapiens), sequence (P55789 whole entry, looked up): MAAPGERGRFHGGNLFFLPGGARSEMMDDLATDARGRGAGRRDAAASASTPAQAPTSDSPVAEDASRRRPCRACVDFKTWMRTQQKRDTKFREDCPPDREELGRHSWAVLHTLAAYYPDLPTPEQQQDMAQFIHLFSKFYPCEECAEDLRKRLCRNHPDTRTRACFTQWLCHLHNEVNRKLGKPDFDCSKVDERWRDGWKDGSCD
In the case of `O=C1C=C(c2cccc(Cl)c2O)C[C@@H](c2ccc(F)cc2)C1`, the inhibition was 19.8% (inactive). For `CC(C)(C)OC(=O)C[C@H]1C/C=C\C[C@@H](CC(=O)N[C@H](CO)Cc2ccccc2)C(=O)NC[C@@H](c2ccccc2)OC1=O`, the inhibition was -2.76% (inactive). `COc1cccc(/C=C/C(=O)OCC(=O)N2CCN(c3ccccc3)CC2)c1` was tested, and the inhibition was 27.8% (inactive). `O=C(OCCN1C(=O)c2ccccc2C1=O)[C@@H]1CC(O)CN1S(=O)(=O)c1ccccc1[N+](=O)[O-]` (some centres undefined) was tested, and the inhibition was -2.79% (inactive). For `COC(=O)c1[nH]c2ccccc2c1NC(=O)CN1CCCc2ccccc21`, the inhibition was -3.93% (inactive). In the case of `O=C(Nc1cccc(NC(=O)N2CCN(c3ccccc3)CC2)c1)N1CCN(c2ccccc2)CC1`, the inhibition was -1.81% (inactive). For `CCOC(=O)[C@@H]1[C@H]2COc3ccc(Br)cc3[C@H]2N2C(=O)N(c3ccc(C)cc3)C(=O)[C@@]12C`, the inhibition was -4.73% (inactive). For `NS(=O)(=O)c1ccc(NC(=O)COC(=O)C2(c3ccc(F)cc3)CCCC2)cc1`, the inhibition was -14.8% (inactive). For `CC(=O)Nc1ccc(Nc2c3ccccc3nc3ccccc23)cc1`, the inhibition was 89.9% (active). In the case of `C#CCNC(=O)[C@H](Cc1ccc(C(=O)c2ccccc2)cc1)NC(=O)OC(C)(C)C`, the inhibition was -2.67% (inactive). With `O=C(NCCc1ccco1)c1ccc(OCc2cn3ccccc3n2)cc1` the inhibition was -0.605% (inactive). In the case of `Cc1ccc(COC(=O)CN2C(=O)NC3(CCCC3)C2=O)cc1`, the inhibition was -0.909% (inactive). `COc1ccccc1N1CCN(C(=O)c2cc3c(-c4ccc(Cl)cc4)nn(C)c3s2)CC1` was tested, and the inhibition was -109% (inactive). `Cc1ccc(S(=O)(=O)N2CCCCC2)cc1NC(=O)CCNC(=O)c1ccccc1` was tested, and the inhibition was -5.33% (inactive). For `Cc1ccc2c(c1)C(O)(CC(=O)c1cccnc1)C(=O)N2` (centres undefined), the inhibition was -0.959% (inactive). `CCC(=O)Nc1ccc(C(=O)CSc2nnc(CNc3ccc(Cl)cc3)o2)cc1OC` was tested, and the inhibition was 0.831% (inactive). For `COc1ccc(/C=C(\C#N)C(=O)ONC2=NCCCCC2)cc1`, the inhibition was 12.1% (inactive). `O=C(CN1CCN(S(=O)(=O)c2cccc(Cl)c2)CC1)N1CCCCC1` was tested, and the inhibition was 14.4% (inactive). `Cc1cccc(N2CCN(C(=O)C3CCN(S(=O)(=O)c4cnc[nH]4)CC3)CC2)c1C` was tested, and the inhibition was 0.188% (inactive). In the case of `CCOC(=O)[C@H]1[C@H]2COc3ccc(C)cc3[C@@H]2N2C(=O)CN(Cc3ccc(F)cc3)C(=O)[C@@]12C`, the inhibition was -13.6% (inactive). `O=C(Nc1cccc(F)c1)NC1CCCCCCC1` was tested, and the inhibition was 43.5% (inactive). In the case of `O=C(NCC#CCSc1nnc(-c2cccc3ccccc23)o1)c1cccs1`, the inhibition was -4.12% (inactive). For `Cc1cc(C(=O)NNC(=O)c2ccccc2O)c(C)o1`, the inhibition was 1.52% (inactive). For `CC1(C)CC(=O)C=C(c2ccc3ncccc3c2)C1`, the inhibition was -1.35% (inactive). With `COc1ccccc1C(=O)COC(=O)COc1ccc(C#N)cc1` the inhibition was 10.4% (inactive). In the case of `Cc1ccc(NC(=O)CS(=O)CC(=O)N(c2ccccc2)C(C)C(=O)NC2CCCC2)cc1` (centres undefined), the inhibition was -4.87% (inactive). In the case of `CC(=NCc1ccco1)c1c(C(F)(F)F)[nH]n(-c2nc3ccccc3s2)c1=O`, the inhibition was 92.1% (active). `Cc1ccnc(N2CCCC(C(=O)NC3CC3)C2)n1` (centres undefined) was tested, and the inhibition was 1.74% (inactive). For `O=C(OCC1O[C@@H](OC(=O)c2cc(O)c(O)c(O)c2)[C@@H](OC(=O)c2cc(O)c(O)c(O)c2)[C@@H](OC(=O)c2cc(O)c(O)c(O)c2)[C@@H]1OC(=O)c1cc(O)c(O)c(O)c1)c1cc(O)c(O)c(O)c1` (some centres undefined), the inhibition was 98.8% (active). `CN1C(=O)/C(=C/c2ccco2)SC1=Nc1cccc(C(=O)O)c1` was tested, and the inhibition was 1.79% (inactive). For `Cc1cc2nnc(SCC(=O)N3CCN(c4ccccc4)CC3)n2c(N)n1`, the inhibition was 98% (active). With `CSCCC(NC(=O)COc1ccccc1)C(=O)OCCOc1ccc(F)cc1` (centres undefined) the inhibition was -0.0039% (inactive). For `COc1ccc2c(CC(=O)NNC(=O)c3ccccc3F)coc2c1`, the inhibition was -9.32% (inactive). For `O=C(Nc1cccc(F)c1)c1cc(-c2ccco2)nc2ccccc12`, the inhibition was 5.76% (inactive). With `O=C(NCc1ccc2c(c1)OCO2)c1c(-c2ccsc2)sc2ccccc12` the inhibition was 3.11% (inactive). `COc1ccc(CNc2nc(NCc3ccc(OC)cc3)c3ncn(C4CCCC4)c3n2)cc1` was tested, and the inhibition was 2.44% (inactive). `COc1ccc(C2(C)ON(c3ccccc3C(F)(F)F)C2=O)cc1` (centres undefined) was tested, and the inhibition was 1.44% (inactive). `Cc1ccccc1-n1c(SCC(=O)Nc2cccc3ccccc23)nc(O)cc1=O` was tested, and the inhibition was 59.8% (inactive). With `Cc1ccccc1NC(=O)CNc1ccccc1N1CCCCC1` the inhibition was 87.1% (active). In the case of `CN(c1ccccc1)c1ccc(/C=c2\s/c(=C(/C#N)C(=O)C(C)(C)C)n(Cc3ccco3)c2=O)cc1`, the inhibition was -25.2% (inactive). `COC(=O)c1cccc(C(=O)N2CCCC(Nc3ccc4c(c3)OCCO4)C2)c1` (centres undefined) was tested, and the inhibition was 93.9% (active). In the case of `COc1cc(C(=O)NCc2ccncc2)cc(Br)c1OCc1ccccc1`, the inhibition was -6.06% (inactive). For `Cc1cc(C(=O)OCC(=O)N2C(C)CCCC2C)c2ccccc2n1` (centres undefined), the inhibition was -5.22% (inactive). With `CC1=C/C(=N\OS(=O)(=O)c2ccccc2)C=CC1=O` the inhibition was 98.9% (active). For `C=CCn1c(CSc2nc3ccccc3s2)nnc1SCC(=O)NCc1ccco1`, the inhibition was 60.8% (inactive). For `CN(N)c1nc(N2CCCC2)nc(N2CCCC2)n1`, the inhibition was -6.99% (inactive). `Cc1ccc(-c2cc(C(=O)NC3CCN(Cc4ccccc4)CC3)c3ccccc3n2)cc1` was tested, and the inhibition was 1.58% (inactive). For `COc1ccc(Nc2cc(Cl)ccc2C(=O)O)cn1`, the inhibition was 98.7% (active). In the case of `CCCCNC(=S)NNC(=O)c1cc(C)on1`, the inhibition was 55.3% (inactive). With `Oc1ccc(N=Nc2nccs2)c(O)c1` the inhibition was 83.1% (active). In the case of `O=C(CCCOc1ccccc1)NCc1ccco1`, the inhibition was 86.9% (active). In the case of `O=C1c2ccccc2C(=O)N1CCC#Cc1ccc2cc(C3(O)CCCCC3)oc(=O)c2c1`, the inhibition was -19.8% (inactive). In the case of `COc1ccc(S(=O)(=O)N2CCN(c3cnccn3)CC2)cc1`, the inhibition was -0.305% (inactive). For `O=C(/C=C/c1ccc(F)cc1)NC(=S)NNC(=O)c1cccnc1`, the inhibition was 91.2% (active). With `COc1cc(OC)nc(NC(=O)CCl)n1` the inhibition was 6.07% (inactive). For `CCOC(=O)C1(O)CC(C)=NN1C(=O)c1cccc(Br)c1` (centres undefined), the inhibition was -4.22% (inactive). `O=C(COC(=O)CSc1ccccc1)Nc1ccc(F)cc1F` was tested, and the inhibition was 0.233% (inactive). For `COc1ccc2sc(N(CCCN(C)C)C(=O)c3ccc(S(=O)(=O)N(C)C4CCCCC4)cc3)nc2c1`, the inhibition was -5.65% (inactive). With `COc1ccc(Br)cc1CN(C)C(=O)C1CC(=O)N(C2CCCC2)C1` (centres undefined) the inhibition was -9.84% (inactive). `Cc1cc(C)cc(C(=O)NC2C(=O)N3C(C(=O)O)=C(CSc4nnc(C)s4)CSC23)c1` (centres undefined) was tested, and the inhibition was 98% (active). In the case of `Cc1cccc(-n2cnc(C(=O)NNC(=S)Nc3ccccc3)c2)n1`, the inhibition was 47.8% (inactive). For `CC(=O)Nc1ccc(NS(=O)(=O)c2ccc3c(c2)NC(=O)CC(=O)N3)cc1`, the inhibition was -6.71% (inactive). In the case of `CNC(=O)CN1C(=O)c2ccccc2S1(=O)=O`, the inhibition was 96.2% (active). In the case of `O=C1NC[C@@H](c2ccccc2)OC(=O)[C@H](Cc2ccc(F)cc2)CC/C=C/C[C@H]1CC(=O)N(CCO)Cc1ccccc1`, the inhibition was -7.53% (inactive). With `Nc1cccc(CCc2nc3ccccc3[nH]2)c1` the inhibition was 1.01% (inactive). `CC1(C)CC(=O)C(CC(=O)N2CCC(Cc3ccccc3)CC2)C(=O)C1` was tested, and the inhibition was 2.75% (inactive). For `O=C(CN1CCOC1=O)N1CCCC(Nc2ccc(F)c(F)c2)C1` (centres undefined), the inhibition was 12.5% (inactive). With `O=S(=O)(c1ccccc1)N(CC(O)CN1CCCCC1)c1ccccc1` (centres undefined) the inhibition was -3.01% (inactive). `CCc1c(O)nc(SCC(=O)Nc2ccccc2)n(C(C)CC)c1=O` (centres undefined) was tested, and the inhibition was 98.8% (active). `COc1cc(/C=N\Nc2nc(-c3cccs3)c(NC(C)=O)s2)ccc1O` was tested, and the inhibition was 98.9% (active). `CCc1ccc2ncc(C(=O)c3ccccc3)c(N3CCOCC3)c2c1` was tested, and the inhibition was 97.1% (active). `O=C(Nc1ccc(S(=O)(=O)N2CCCCC2)cc1)C1CCN(C(=O)c2ccc(F)cc2)CC1` was tested, and the inhibition was -0.325% (inactive). For `COc1ccc2oc(C(=O)OCC(=O)N(CC(C)C)c3c(N)n(Cc4ccccc4)c(=O)[nH]c3=O)c(C)c2c1`, the inhibition was 7.4% (inactive). With `Cc1onc(-c2ccccc2Cl)c1C(=O)N(Cc1ccc(N(C)C)cc1)C(C)C` the inhibition was 9.74% (inactive). `CSc1ncccc1C(=O)Nc1cccc(S(=O)(=O)N2CCOCC2)c1` was tested, and the inhibition was -2.48% (inactive). `O=C(Nc1nc(-c2cccnc2)cs1)c1ccccc1F` was tested, and the inhibition was 1.15% (inactive). In the case of `O=C(NCC1CC1)c1onc(CSc2ccccc2)c1C(=O)NCC1CC1`, the inhibition was -11.1% (inactive). With `Cc1nc(SCc2ccc(F)cc2)c([N+](=O)[O-])[nH]1` the inhibition was 1.42% (inactive). With `COc1ccccc1C(=O)NCC(=O)OCC(=O)NNC(=O)c1ccc(Br)cc1` the inhibition was 0.892% (inactive). In the case of `CC(=O)C1=C(C)NC2=C(C(=O)CC(C)(C)C2)C1C` (centres undefined), the inhibition was -3.96% (inactive). With `COc1ccc(N2CCN(C(=O)CCNC(=O)c3ccc(Br)cc3)CC2)cc1` the inhibition was -0.657% (inactive). In the case of `CC(C)Cn1c(N)c(C(=O)COC(=O)C2CCCN2C(=O)c2cccs2)c(=O)n(C)c1=O` (centres undefined), the inhibition was -23.1% (inactive). In the case of `CC(=O)c1ccc(NC(=O)CSc2nc3ccccc3c(=O)n2CCCN2CCOCC2)cc1`, the inhibition was 23.1% (inactive). In the case of `COCCn1c(SCC(=O)Nc2ccc3c(c2)CCC3)nc2ccccc2c1=O`, the inhibition was -0.883% (inactive). In the case of `O=C(O)CC1=C(Nc2ccccc2)C(=O)N(c2ccccc2)C1c1ccc(Cl)cc1` (centres undefined), the inhibition was 96.7% (active). `COc1ccc(Cl)cc1NC(=O)CN(C)C(=O)c1cc(-c2cccs2)nn1-c1ccccc1` was tested, and the inhibition was 21.6% (inactive). For `CC(NC(=O)COC(=O)CCC(=O)c1ccc(Cl)cc1)c1ccccc1` (centres undefined), the inhibition was -2.75% (inactive). For `CCC1(C)NC(=O)N(CC(=O)N2CCN(c3cccc(Cl)c3)CC2)C1=O` (centres undefined), the inhibition was 1.58% (inactive). In the case of `COc1cc(C=NNC(=O)c2cccnc2)ccc1OC(=O)c1ccccc1F`, the inhibition was 20.1% (inactive). In the case of `Cn1c(=O)[nH]c(=O)c2c1[nH]c(=S)n2Cc1ccccc1`, the inhibition was 86.9% (active). For `CC1CCCC(NC(=O)c2cccc(N3CCCC3=O)c2)C1C` (centres undefined), the inhibition was 0.109% (inactive). With `c1csc(-c2cn3c(n2)SCC3)c1` the inhibition was 92.3% (active). `CC(C)(C)NC(=O)CSC(=Nc1ccccc1F)NC#N` was tested, and the inhibition was 98.7% (active). In the case of `COc1ccc2cc(C(=O)NCC3CCCO3)[nH]c2c1` (centres undefined), the inhibition was -17.8% (inactive).
